Results as given in PubChem BioAssay (NCI).
About 83,000 compounds went through this panel and 20% of them were active in at least one assay; those are over-represented in the sample as a whole.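 Note: values are percent growth. 100 is the growth of untreated cells, values between 100 and 0 indicate rising inhibition; between -100 and 0 indicates cell death.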 A number with no mark means an inactive call. Active and inactive are the calls of the source. The calls were made as follows: active = growth percent below 10; inactive = the rest.

Experiments:
Assay in all cases: NCI-60 one-dose screen, 48 h (100 = growth as untreated, 0 = no growth, -100 = all killed)
Conditions in all cases: 10 µM unless noted
HCT-15 colon = test system: HCT-15 colon
HT29 colon = test system: HT29 colon
SNB-75 CNS = test system: SNB-75 CNS
SNB-19 CNS = test system: SNB-19 CNS
U251 CNS = test system: U251 CNS
PC-3 prostate = test system: PC-3 prostate
SK-MEL-5 melanoma = test system: SK-MEL-5 melanoma
UACC-62 melanoma = test system: UACC-62 melanoma
LOX IMVI melanoma = test system: LOX IMVI melanoma
SK-MEL-28 melanoma = test system: SK-MEL-28 melanoma
SK-MEL-2 melanoma = test system: SK-MEL-2 melanoma
EKVX NSCLC = test system: EKVX NSCLC
SN12C renal = test system: SN12C renal
UO-31 renal = test system: UO-31 renal
TK-10 renal = test system: TK-10 renal
ACHN renal = test system: ACHN renal
CAKI-1 renal = test system: CAKI-1 renal
A498 renal = test system: A498 renal
CCRF-CEM leukemia = test system: CCRF-CEM leukemia
MOLT-4 leukemia = test system: MOLT-4 leukemia

Row | SMILES | growth (HCT-15 colon) | growth (HT29 colon) | growth (SNB-75 CNS) | growth (SNB-19 CNS) | growth (U251 CNS) | growth (PC-3 prostate) | growth (SK-MEL-5 melanoma) | growth (UACC-62 melanoma) | growth (LOX IMVI melanoma) | growth (SK-MEL-28 melanoma) | growth (SK-MEL-2 melanoma) | growth (EKVX NSCLC) | growth (SN12C renal) | growth (UO-31 renal) | growth (TK-10 renal) | growth (ACHN renal) | growth (CAKI-1 renal) | growth (A498 renal) | growth (CCRF-CEM leukemia) | growth (MOLT-4 leukemia)
1 | CCOC(=O)c1cc(C(=O)c2ccc(OC)cc2)n2ccc(/C=C/c3cc[n+](CC(=O)c4ccc(OC)cc4)cc3)cc12 | 85.9% | 16.5% | 57.9% | 31.3% | 53.5% | 64.1% | 87.8% | 99.5% | 25.4% | 103% | 100% | 87.8% | 56.2% | 72.7% | 91.7% | 70.2% | 81.8% | 67.6% | -22.5% (active) | 49.8%
2 | O=[N+]([O-])c1ccc(N=Nc2cc(S(=O)(=O)O)c3cccc(S(=O)(=O)O)c3c2O)cc1 | 118% | 111% | 104% | 112% | 104% | 98.5% | 104% | 108% | 106% | 117% | 106% | 82.7% | 104% | 66.1% | 127% | 107% | 57.4% | 124% | 119% | –
3 | COc1ccc(CCn2cncc2-c2c[nH]c3ccccc23)cc1 | 93.1% | 82.9% | 44.4% | 91.4% | 95.7% | 80.7% | 88.2% | 81.6% | 88.3% | 101% | 88.6% | 71.4% | 80.8% | 50.7% | 141% | 87% | 68.7% | 69.5% | 101% | 93.1%
4 | Cc1cc2cc3ccc(N(C)C)cc3nc2cc1N | 19.4% | -37.3% (active) | -11.5% (active) | -4.5% (active) | -2.3% (active) | 12.7% | -0.276% (active) | -27.5% (active) | -53.7% (active) | -68.5% (active) | -20.2% (active) | -7.41% (active) | -26% (active) | 19.1% | 9.89% (active) | 0.143% (active) | 30.5% | -2.05% (active) | 5.51% (active) | –
5 | COC(=O)c1ccc2c(c1)[n+](=O)c(C(C)=O)c(C(F)(F)F)n2[O-] | -77.5% (active) | -56% (active) | -20.5% (active) | -6.44% (active) | -72.2% (active) | -58.1% (active) | -100% (active) | -32.7% (active) | -95.3% (active) | 27% | -31.9% (active) | -46.3% (active) | -34% (active) | -82% (active) | 25.9% | -99.3% (active) | -78.5% (active) | 6.79% (active) | – | –
6 | COC1=CC(=O)c2ccccc2C1=O | 99.7% | 38.9% | 33.7% | 105% | 52.6% | 65.7% | 47.8% | 74.2% | 4.09% (active) | 90% | 69.3% | 110% | 84.8% | 71.9% | 94% | 75.6% | 95.6% | 107% | – | –
7 | Cc1cc(Cl)nc(N(CCNc2ccnc3cc(Cl)ccc23)Cc2ccccn2)n1 | 48.7% | 24.7% | 78.6% | 62.5% | 26.8% | 56.9% | 41.3% | 66.3% | 58.4% | 62.1% | 69.5% | 61.4% | 52.6% | 43.2% | 63.3% | 44.9% | 56.1% | 85.8% | 7.95% (active) | –
8 | Cn1cc(-c2csc(-c3c[nH]c4ccccc34)n2)c2ccnc(Cl)c21 | -8.86% (active) | 27.9% | 77.7% | 94% | 48.6% | 56% | 50% | 84.9% | 82.6% | 85.1% | 94.4% | 79.6% | 76.5% | 49.3% | 77.4% | 54.2% | 66.1% | 53.8% | 57.4% | –
9 | Cc1cccc(C)c1N=c1oc2ccc(Cl)cc2nc1-c1ccccc1O | 89.4% | 80.5% | 87.3% | 109% | 94.4% | 88.6% | 91.3% | 81.3% | 87.9% | 93.4% | 85.7% | 78.8% | 86.9% | 76.8% | 101% | 90.7% | 90.4% | 95.3% | – | –
10 | O=C(CSc1nc2ccccc2[nH]1)NCc1ccccc1 | 105% | 99.4% | 74.5% | 97.8% | 106% | 98.8% | 102% | 95.2% | 98.3% | 102% | 120% | 101% | 95.8% | 83.6% | 4.87% (active) | 95.4% | 82.1% | 105% | 103% | –
11 | COc1cc(C2C3=C(COC3=O)N(CCO)c3cc4c(cc32)CCC4)cc(OC)c1OC (stereo unspecified) | 10.9% | 2.19% (active) | 61.3% | -12.9% (active) | 7.16% (active) | 21.3% | -60.3% (active) | 31.2% | 21.6% | 54.3% | 6.85% (active) | 29.6% | 23.9% | 31.9% | 55.3% | 26.1% | 28.7% | -20.4% (active) | – | –
12 | Cc1ncc(C(=O)Nc2ccc(CN3CCN(C)CC3)c(C(F)(F)F)c2)cc1C#Cc1cnc(N)cc1C#N | -65.2% (active) | -86.2% (active) | 37% | 74.4% | -98.6% (active) | -55.6% (active) | -100% (active) | -83.7% (active) | -99.9% (active) | -94.6% (active) | -63.8% (active) | 57.5% | -5.62% (active) | -96.8% (active) | -54.7% (active) | -100% (active) | -88.2% (active) | -35.5% (active) | 13.6% | –
13 | COc1cc(-c2cc(-c3ccc(N(C)C)cc3)nc(N3CCOCC3)c2C#N)cc(OC)c1OC | 44.1% | 12.1% | 25.3% | 45% | 24.2% | 44.4% | 3.48% (active) | -39% (active) | -58.6% (active) | 65.4% | 34.5% | 51.2% | 53.4% | 54.8% | 38.4% | 46.1% | 29.8% | 75.5% | 30.3% | –
14 | Oc1ccc(C2c3ccccc3Oc3ccccc32)c2cccnc12 | 30.3% | 21.7% | 27.2% | 26.7% | 10.8% | 34.2% | -58.8% (active) | 4.38% (active) | 5.35% (active) | 36% | 27.4% | 20.4% | 22.9% | 4.44% (active) | 39.1% | 7.81% (active) | 0.125% (active) | 36% | – | –
15 | COc1ccc(-c2cnc3c(-c4cccc5cnccc45)cnn3c2)cc1 | 64.5% | 41.3% | 42% | 47.2% | 56.3% | 50.6% | 56.5% | 59.3% | 80% | 60.5% | 75.5% | 96.1% | 58.8% | 52.1% | 65.8% | -1.14% (active) | 61.4% | 44.6% | 59.2% | –
16 | Cn1cc(-c2nc(-c3c[nH]c4c(Cl)nccc34)cs2)c2cc(Br)ccc21 | 66.5% | 74.9% | 94% | 97.6% | 77.9% | 81.2% | 88% | 80.3% | 73.4% | 88.9% | 87.6% | 74.1% | 88.9% | 84.5% | 86.3% | 76.5% | 92.4% | 72.3% | 74.4% | –
